In PubChem BioAssay (EPA / NIEHS) one finds outcome and AC50 data, which are given here for 19 compounds.

Molecules are shown by their SMILES. Active and inactive are the calls of the source. How the source made its calls: active means hit-call score of the fitted dose curve at least 0.9, where 1 is the maximum; inactive means score below 0.9.

This assay can be described thus: CCTE_Shafer_MEA_dev_interburst_interval_mean: CCTE's Neural Network Formation Assay for Mean Interburst Interval, Shafer Lab (AID 2284046). Here is the method:
CCTE_Shafer_MEA_dev assay is conducted using Axion Biosystems 48 well microelectrode array (MEA) plates and Maestro recording system. Each well of the MEA plate contains a grid of 16 microelectrodes embedded in the culture surface. Electrically active cells, such as neurons, can be cultured over the electrodes, and electrical activity in these cells can be recorded extracellularly. The spontaneous firing of neurons is captured from each electrode on a microsecond timescale providing both temporally and spatially precise data. […] The CCTE_Shafer_MEA_dev assay uses primary cultures of rat cortical neurons. Recordings are made on days post-plating 5, 7, 9 and 12. As these cultures mature over time, neural networks develop functional activity and form cohesive networks in which electrical activity can be highly coordinated. CCTE_Shafer_MEA_dev_interburst_interval_mean is 1 of 19 assay components of the CCTE_Shafer_MEA_dev assay. It measures the average time interval between consecutive single-electrode bursts (temporally-clustered groups of action potential firing) during a recording in a microelectrode array (MEA) using Axion Biosystems Maestro 768 channel amplifier with the AxIS adaptive spike detector. The mean inter-burst interval is averaged across the actively bursting electrodes to report a well-mean value. To collapse across multiple recordings made on days post-plating 5, 7, 9 and 12, the trapezoidal area-under-the-curve of the component is calculated.Data from the assay component CCTE_Shafer_MEA_dev_interburst_interval_mean was analyzed into 1 assay endpoint. This assay endpoint, CCTE_Shafer_MEA_dev_interburst_interval_mean, was analyzed in the negative analysis fitting direction relative to DMSO as the negative control and baseline of activity. Using a type of functional reporter, gain or loss-of-signal activity can be used to understand electrical activity.
On the day prior to culture, each well was coated thoroughly with 150 uL of 0.05% polyethyleneimine (PEI, Sigma Cat P3143) in 50 mM HEPES (Sigma Cat H7523) at a pH of 8. The plate was incubated at 37C for one hour. PEI was rinsed out with 500 uL of sterile water three times. Plates were stored at 4C until the day of culture. This culture was plated at a seeding density of 1.5 x 10^5 cells/well on a 48-well MEA plate, prepared as described above. Cells were administered via a 25 uL media/laminin ([…]; Sigma Cat L2020-1MG) drop directly onto the microelectrode array, as adding the cells with the laminin results in better attachment than pre-coating with laminin. After 2 hours, an additional 475 uL of cortical media was added and the cells returned to the incubator. Exposure starts at day 0 of plating and is continued over twelve days of network development until the experiment is terminated. Cells are fed with fresh medium on DIV 5 and 9, following the recordings on those days. The entire volume of media in the well is exchanged and any vehicle or compound treatment is renewed. Complete details are found in OP-NHEERL/ISTD/SBB/TJS/2015-03-r0 (available on request, email shafer.tim@epa.gov). Measurement of the electrical activity is non-invasive, and recordings can be made from the same plate over multiple different days of the culture. In cortical neurons, this allows for the measurement of extracellular action potentials over the period during which networks form in the MEA plate.
For the compound `O=S(=O)(O)CCC(F)(F)C(F)(F)C(F)(F)C(F)(F)F`, the call was inactive.
On to `OC(O)C(F)(F)C(F)(F)F`, for which the compound was called inactive.
Regarding `NC(=O)C(F)(F)C(F)(F)C(F)(F)C(F)(F)C(N)=O`, the compound was classed as inactive.
Still for that read-out and setting: for `O=S(=O)(O)CCC(F)(F)C(F)(F)C(F)(F)C(F)(F)C(F)(F)C(F)(F)C(F)(F)C(F)(F)F` the value was “inactive”; for `NC(=O)C(F)(F)C(F)(F)C(F)(F)F`, “inactive”; for `OCCCCC(F)(F)C(F)(F)C(F)(F)C(F)(F)F`, “inactive”.
Same read-out and setting: for `OCC(O)CC(F)(F)C(F)(F)C(F)(F)C(F)(F)F` (centres undefined) the value was “inactive”.
In the case of `C=CC(=O)OCC(F)(F)C(F)(F)C(F)(F)COC(=O)C=C`, the AC50 is 8.65 µM (active).
On to `OCC(F)(F)C(F)(F)C(F)(F)C(F)(F)C(F)(F)C(F)(F)C(F)(F)C(F)(F)CO`, for which the compound was classed as inactive.
As for `CCN(CCO)S(=O)(=O)C(F)(F)C(F)(F)C(F)(F)C(F)(F)C(F)(F)C(F)(F)C(F)(F)C(F)(F)F`, the compound was classed as inactive.
The same measure, in the same setting: for `CO[Si](C)(CCC(F)(F)C(F)(F)C(F)(F)C(F)(F)C(F)(F)C(F)(F)F)OC` the value was “inactive”; for `NC(O)(C(F)(F)F)C(F)(F)F`, “inactive”; for `FC(F)(F)C(F)(F)C(F)(F)C(F)(F)C(F)(F)C(F)(F)C(F)(F)CCI`, “inactive”.
Regarding `OCC(F)(F)C(F)(F)C(F)(F)CO`, the compound was classed as inactive.
For the compound `OCC(F)(F)C(F)(F)C(F)(F)C(F)(F)C(F)(F)C(F)(F)CO`, the compound was called inactive.
On the same count and under the same terms, the same measure for `O=C(O)C(F)(F)C(F)(F)C(F)(F)OC(F)(F)F`: “inactive”.
On to `CNS(=O)(=O)C(F)(F)C(F)(F)C(F)(F)C(F)(F)C(F)(F)C(F)(F)C(F)(F)C(F)(F)F`, for which the outcome was inactive.
As to `C=CC(=O)OCCC(F)(F)C(F)(F)C(F)(F)C(F)(F)F`, the compound was classed as inactive.
On the same count and under the same terms, the same measure for `NC(=O)C(F)(F)C(F)(F)C(F)(F)C(F)F`: “inactive”.
